# Measurements taken from PubChem BioAssay (NCATS).
# Several values for one entry are separate records, joined by “and”; a condition that tells them apart may be missing. Identical values can stand only once. Results filed as inconclusive are left out. A call without a number means that no potency is given here. A number with no mark means an inactive call. Activity calls are given as the source filed them. Calls come from the whole dose curve; as a rule, active = well fitted inhibition curve with a large enough effect; inconclusive = small, poorly fitted or top-dose-only effect; inactive = flat fitted curve, though single readings scatter. Where a SMILES comes first, the peptide text is derived from it. [ ]: non-standard residue; d: D form. ξ: configuration not given here. ξLac(3-iPr) = CC(C)CC(O)C(=O)O; NMeV = CN[CH](C(=O)O)C(C)C; βAla = NCCC(=O)O
# What was measured:
# [1] = target: Calcium and integrin-binding protein 1 (Homo sapiens) (UniProt Q99828); experiment: Primary qHTS for Identification of Calcium Integrin Binding Protein 1 (CIB1) Competitor (AID 1508620);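 note: GST tagged CIB1 binding a fluorescein labelled alphaIIb integrin peptide tracer; top concentration of the series differs between compounds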
# Chain of Calcium and integrin-binding protein 1 (Homo sapiens) (Q99828 whole entry, looked up): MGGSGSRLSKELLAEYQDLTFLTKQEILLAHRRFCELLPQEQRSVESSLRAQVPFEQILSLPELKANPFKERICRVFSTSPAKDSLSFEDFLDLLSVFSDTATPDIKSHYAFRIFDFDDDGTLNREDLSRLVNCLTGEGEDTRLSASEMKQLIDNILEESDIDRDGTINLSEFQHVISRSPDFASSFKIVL
# Method in brief: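 Fluorescence polarization competition: CIB1-GST (1 uM final) preincubated with compound 15 min at room temperature, then FITC-labeled alphaIIb peptide (100 nM final) added for another 15 min. Polarization read at Ex 480/Em 540.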
# [2] = Primary qHTS for inhibitors of nuclear receptor binding SET domain protein 2 (NSD2) in an isogenic RCH-ACV NSD2 p.E1099K mutant (9B) (AID 1645876); note: nearly all actives have a fitted effect of over 70% in size; note: potency is the fitted concentration of half-maximal effect
compound,measurement,setting,value
COC(=O)[C@@H](O)[C@H]1[C@@]2(C)CC3(O)[C@@H](C(=O)[C@H]2O)[C@]24O[C@]25CC(=O)O[C@@H](c2ccoc2)[C@]5(C)CCC4[C@]13C (some centres undefined),Potency,[1],inactive
same,Potency,[2],inactive
CC(C)CC(=O)O[C@@H]1OC=C(CO[C@@H]2O[C@H](CO)[C@@H](O)[C@H](O)[C@H]2O)[C@H]2[C@@H]3O[C@H]3[C@@](O)(CO)[C@@H]12,Potency,[1],inactive
same,Potency,[2],inactive
C[C@H]1O[C@@H](O[C@H]2CC[C@@]3(C)C(CC[C@]4(C)C3CC=C3C5CC(C)(C)CC[C@]5(C(=O)O)CC[C@]34C(=O)O)C2(C)C)[C@H](O)[C@@H](O)[C@@H]1O (some centres undefined),Potency,[1],inactive
same,Potency,[2],inactive
CC1=C(CCC(C)CC(=O)O)[C@@]2(C)CCCC(C)(C)C2CC1=O (some centres undefined),Potency,[1],inactive
same,Potency,[2],inactive
CC1(C)CC[C@]2(C(=O)O[C@@H]3O[C@H](CO[C@@H]4O[C@H](CO)[C@@H](O)[C@H](O)[C@H]4O[C@@H]4O[C@H](CO)[C@@H](O)[C@H](O)[C@H]4O)[C@@H](O)[C@H](O[C@@H]4O[C@H](CO)[C@@H](O)[C@H](O)[C@H]4O)[C@H]3O)CC[C@]3(C)C(=CCC4[C@@]5(C)CC[C@@H](O)[C@@](C)(C(=O)O[C@@H]6O[C@H](CO)[C@@H](O)[C@H](O)[C@H]6O)C5CC[C@]43C)[C@@H]2C1 (some centres undefined),"activity change, negative = inhibition",[1],-1.15% [at 12.4 µM]
same,outcome,[2],inactive [at 9.23 µM]
C[C@H](CCC(=O)O)[C@H]1CC[C@H]2[C@@H]3C[C@H](O)[C@@H]4C[C@H](O)CC[C@]4(C)[C@H]3CC[C@]12C,Potency,[1],inactive
same,Potency,[2],inactive
CC(C)c1c2cc(-c3ccnc(NC4CCC(NC5CCOCC5)CC4)n3)ccc2nn1C (centres undefined),Potency,[1],inactive
same,Potency,[2],163 nM (active) and 148 nM (active)
C=C[C@H]1[C@H](O[C@@H]2O[C@H](CO)[C@@H](O)[C@H](O)[C@H]2O)OC=C(C(=O)OC)[C@H]1CCOC(=O)c1cc(O)c(O)c(O)c1,Potency,[1],inactive
same,Potency,[2],inactive
C=CC(C)(C)c1[nH]c2ccccc2c1C[C@@H]1NC(=O)[C@H](Cc2c[nH]c3ccccc23)NC1=O,Potency,[1],inactive
same,Potency,[2],inactive
O=C1NC(Cc2ccccc2)C(=O)N2CCCC12 (centres undefined),Potency,[1],inactive
same,Potency,[2],inactive
CC(C)C(N)C(=O)OCCOCn1cnc2c(=O)[nH]c(N)nc21 (centres undefined),Potency,[1],inactive
same,Potency,[2],inactive
O=C1NC(=O)C(c2cn(-c3ccccc3)nc2-c2ccc(F)cc2)N1 (centres undefined),Potency,[1],inactive
same,Potency,[2],inactive
CC1(C)CC[C@]2(C(=O)O[C@@H]3O[C@H](CO)[C@@H](O)[C@H](O)[C@H]3O)CC[C@]3(C)C(=CCC4[C@@]5(C)C[C@@H](O)[C@H](O)[C@](C)(C(=O)O)C5CC[C@]43C)C2C1O (some centres undefined),Potency,[1],inactive
same,Potency,[2],inactive
COC1CC(O[C@H]2CC[C@@]3(C)C(=CC[C@]4(O)C3[C@H](OC(C)=O)[C@@H](OC(=O)c3ccccc3)[C@]3(C)[C@@H](C(C)=O)CC[C@@]34O)C2)OC(C)C1OC1CC(OC)C(OC2CC(OC)C(OC3OC(C)C(OC4OC(CO)C(O)C(O)C4O)C(OC)C3O)C(C)O2)C(C)O1 (some centres undefined),"activity change, negative = inhibition",[1],-4.32% [at 12.4 µM]
same,"activity change, negative = viability loss",[2],-11.2% [at 9.23 µM]
Cc1cc(Cl)ccc1COc1ccnn1-c1cc(C(=O)O)ccn1,Potency,[1],inactive
same,Potency,[2],inactive
C=C1C(=O)OC2/C=C(\CO)CC/C=C(\C=O)CC(OC(=O)CC(C)C)C12 (centres undefined),Potency,[1],inactive
same,Potency,[2],4.01 µM (active)
CC(=O)C12OC(C)(C)OC1CC1C3CCC4=CC(=O)C=CC4(C)C3(F)C(O)CC12C (centres undefined),Potency,[1],inactive
same,Potency,[2],inactive
C=C(C(=O)O)[C@H]1C[C@]2(C)[C@@H](O)CC[C@]23O[C@H]1C[C@@H]3C,Potency,[1],inactive
same,Potency,[2],inactive
CC1(C)CC2C(O)c3cocc3CC(C)(O)C2C1 (centres undefined),Potency,[1],inactive
same,Potency,[2],inactive
CC1=C(C)C(=O)OC(C(C)C2CCC3C4C5OC5C5(O)CC(OC6OC(CO)C(OC7OC(C)C(O)C(O)C7O)C(O)C6O)CC(O)C5(C)C4CCC23C)C1 (centres undefined),Potency,[1],inactive
same,Potency,[2],inactive
C=C1C[C@]23C[C@H]1CC[C@H]2[C@@]12CC[C@H](O)[C@@](C)(C(=O)O1)[C@H]2[C@@H]3C(=O)O,Potency,[1],inactive
same,Potency,[2],inactive
CC(C)CC1OC(=O)C2CCCN2C(=O)CCNC(=O)C(Cc2ccccc2)NC(=O)C(C(C)C)N(C)C(=O)C(C(C)C)N(C)C1=O (centres undefined) (cyclo([ξLac(3-iPr)][NMeV][NMeV]F[βAla]P); configuration not given here),Potency,[1],inactive
same,Potency,[2],inactive
C=C(C(=O)O)C1CC(O)C2(C)CCCC(=C)C2C1 (centres undefined),Potency,[1],inactive
same,Potency,[2],inactive
CNC12CC3C[C@@](C)(C1)C[C@](C)(C3)C2,Potency,[1],inactive
same,Potency,[2],inactive
COc1c2c(c(C)c3c1C(=O)OC3)O[C@@]1(C)CCC3(C(C)(C)O)OC(=O)CC[C@]3(C)[C@H]1C2 (some centres undefined),Potency,[1],inactive
same,Potency,[2],inactive
O=C(CO)[C@@H](O)[C@H](O[C@@H]1O[C@H](CO)[C@H](O)[C@H](O)[C@H]1O)[C@H](O)CO,Potency,[1],inactive
same,Potency,[2],inactive
CC(=O)O[C@@H]1[C@@H](OC(=O)/C=C/c2ccccc2)[C@@H](OC(C)=O)[C@H](O[C@H]2[C@@H]3C=CO[C@@H](O[C@@H]4O[C@H](CO)[C@@H](O)[C@H](O)[C@H]4O)[C@@H]3[C@@]3(CO)O[C@@H]23)O[C@H]1C,Potency,[1],inactive
same,Potency,[2],inactive
